# Assay results reported in PubChem BioAssay (NCI).
# The panel holds about 83,000 compounds, 20% with a hit somewhere; the sample as a whole holds those more often.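 Plates (96-well) were seeded with cells, treated with compound at one concentration, and incubated for 48 hours before percent growth was determined.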 A number with no mark means an inactive call. Calls of active or inactive are those of the source. Rule for the calls: active = growth percent below 10; inactive = the rest.
# Columns and labels:
# Assay in all cases: NCI-60 one-dose screen, 48 h (100 = growth as untreated, 0 = no growth, -100 = all killed)
# Details in all cases: 10 µM unless noted
# SK-MEL-2 melanoma = tested on: SK-MEL-2 melanoma
# SN12C renal = tested on: SN12C renal
# UO-31 renal = tested on: UO-31 renal
# TK-10 renal = tested on: TK-10 renal
# ACHN renal = tested on: ACHN renal
# A498 renal = tested on: A498 renal
# CCRF-CEM leukemia = tested on: CCRF-CEM leukemia
# MOLT-4 leukemia = tested on: MOLT-4 leukemia
# EKVX NSCLC = tested on: EKVX NSCLC
# CAKI-1 renal = tested on: CAKI-1 renal
SMILES,growth (SK-MEL-2 melanoma) [%],growth (SN12C renal),growth (UO-31 renal),growth (TK-10 renal),growth (ACHN renal),growth (A498 renal),growth (CCRF-CEM leukemia),growth (MOLT-4 leukemia),growth (EKVX NSCLC),growth (CAKI-1 renal)
CCOC(=O)c1sc2nc(-c3cc4ccccc4o3)cc(-c3ccc(Cl)cc3)c2c1N,83.8,82.4%,87.2%,145%,80.9%,98.2%,84%,99.3%,,
COc1ccc(C(=O)C(C#N)c2cc(OC)c(OC)c(OC)c2)cc1 (stereo not drawn),99.7,109%,96.5%,94%,104%,,102%,88%,,
CC1=NN(c2cccc(S(N)(=O)=O)c2)C(=O)C1,,90.9%,77.1%,97.8%,99.6%,88.6%,79.6%,99.7%,91.2%,51%
CCOc1cccc(/C=N/NC(=O)c2ccc(Nc3ccnc(C(F)(F)F)c3)cc2)c1O,,40.7%,-11% (active),28.4%,3.84% (active),-2.13% (active),-30.8% (active),31.2%,15.2%,13.8%
CNC(=O)c1ccccc1Sc1ccc2c(/C=C/c3ccccn3)n[nH]c2c1,,27.6%,17.3%,54.8%,31.2%,-23.3% (active),,13.4%,53.8%,30.7%
O=C(Cc1ccc(Nc2ccnc(C(F)(F)F)c2)cc1)N/N=C/c1ccccc1O,,36.1%,0.112% (active),22.7%,4.09% (active),145%,,64.4%,25.7%,32.3%
CCCCCc1c(C)[nH]c(/C=C2\N=C(c3ccc[nH]3)C=C2CC)c1C,,-89.9% (active),-85.8% (active),-88.9% (active),-94.7% (active),-90.8% (active),-58.3% (active),-58.8% (active),-90.3% (active),-82.1% (active)
O=C1OCC2=C1C(c1ccc(Cl)c(Cl)c1)c1cc3c(cc1N2CCO)CCC3 (stereo not drawn),,31.4%,26.3%,50.7%,32.8%,-0.897% (active),10.6%,18.9%,40.2%,35.7%
O=C(Nc1ccccc1)C(CCCCN1C(=O)c2ccccc2C1=O)N1C(=O)c2ccccc2C1=O (stereo not drawn),,102%,84.3%,105%,103%,99.1%,100%,96.5%,105%,105%
O=C(/C=C/c1ccccc1)n1c(-c2ccccc2)nc2ccccc21,112,101%,89.8%,101%,104%,85.8%,97.8%,99.1%,,
COc1ccc(-c2nsc3c2NC(=O)CC3c2ccc3c(c2)OCO3)cc1 (stereo not drawn),26.4,55.8%,33.6%,32.3%,50.3%,,3.82% (active),18.4%,,26.1%
ClCc1cccc(CSc2ncnc3c2ncn3Cc2cccc(CCl)c2)c1,,2.77% (active),40.6%,48.4%,70.1%,76.2%,3.41% (active),5.6% (active),92.9%,96.4%
NC(=O)Nc1ccc2ncnc(Nc3cccc(O)c3)c2c1,,94.9%,80.1%,103%,103%,77.4%,108%,98.8%,82.6%,84.8%
O=c1cc(-c2ccc3c(c2)OCCO3)oc2cc(Cl)ccc12,,26%,-72.2% (active),-78.2% (active),-70.1% (active),8.97% (active),97%,101%,28.1%,4.01% (active)
COc1ccc2c(c1)N(CCO)C1=C(C(=O)OC1)C2c1cccc(Br)c1 (stereo not drawn),,27.3%,32.3%,60%,28.4%,-1.77% (active),11.7%,13.9%,37.4%,8.86% (active)
